Measured values as given in PubChem BioAssay (NCATS).
Several values for one entry are separate records, joined by “and”; a condition that tells them apart may be missing. Identical values can stand only once. A number with no mark means an inactive call. Records with an inconclusive call do not appear. Activity calls are given as the source filed them. Unless noted, calls follow the shape of the dose curve; as a rule, active = well fitted curve in the direction sought with a large enough effect; inconclusive = small, poorly fitted or top-dose-only effect, or another doubt; inactive = no such curve, though single readings can be large; an effect the other way counts as inactive or inconclusive.

Target: Peroxisome proliferator-activated receptor alpha (Homo sapiens) (UniProt Q07869)
Experiment: qHTS assay for small molecule agonists of the peroxisome proliferator-activated receptor alpha (PPARalpha) signaling pathway (AID 651778); also: % of control where 0% means no effect
Details: PathHunter PPARalpha complementation, chemiluminescence, 6 h; max response: hits give high values
Outline: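 Cells plated at 2,000/well and held overnight at 37 C, 5% CO2, then compound added by pin tool for 6 hr; after PathHunter detection reagent and 60 min at room temperature, chemiluminescence from enzyme complementation was read.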

Peroxisome proliferator-activated receptor alpha (Homo sapiens), sequence (Q07869 whole entry, looked up): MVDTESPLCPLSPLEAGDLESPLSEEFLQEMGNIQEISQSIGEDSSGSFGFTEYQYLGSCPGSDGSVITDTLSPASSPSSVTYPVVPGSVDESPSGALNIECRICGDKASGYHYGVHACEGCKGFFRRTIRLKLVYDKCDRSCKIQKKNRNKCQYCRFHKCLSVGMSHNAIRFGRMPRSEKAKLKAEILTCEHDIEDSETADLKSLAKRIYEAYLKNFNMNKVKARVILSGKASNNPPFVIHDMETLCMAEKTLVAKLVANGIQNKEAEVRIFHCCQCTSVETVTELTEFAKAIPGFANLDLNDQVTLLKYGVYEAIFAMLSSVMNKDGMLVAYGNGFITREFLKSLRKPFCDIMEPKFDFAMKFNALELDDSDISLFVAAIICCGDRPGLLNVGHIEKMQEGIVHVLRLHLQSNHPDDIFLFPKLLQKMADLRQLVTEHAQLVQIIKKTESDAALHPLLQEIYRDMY

| SMILES | max response |
| --- | --- |
| CCCN(CCC)C(=O)SCC | -2.51% and -1.87% |
| COc1ccc2nc(N)sc2c1 | -0.146% and -0.816% |
| ClCCCl | 1.65% and -1.11% |
| CCC(O)OC(O)CC (stereo not given) | -0.587% [middle of 4 runs] |
| C=Cc1ccccc1Cl | -0.389% |
| c1ccc2c(c1)c1cccc3ccc4cccc2c4c31 | -2.3% and -3.04% |
| Cc1cccc([N+](=O)[O-])c1C | 2.79% and -1.9% |
| CCCCCCCCO | 2.47% and -5.18% and -0.424% |
| CC(C)=CCCC(C)CCO (stereo not given) | -8.23% and 0.206% |
| O=[N+]([O-])c1cccc(Cl)c1Cl | -3.44% and -1.57% |
| CCO[Si](CCCN)(OCC)OCC | -1.45% and -1.48% |
| Clc1cc(Cl)c(Cl)cc1Cl | -0.154% and -0.267% |
| CCO | -0.991% |
| C=CC(=O)OCCOCCOCCOCCOC(=O)C=C | -0.0133% and -3.95% |
| Clc1cc(Cl)c(Cl)c(Cl)c1Cl | -5.3% and -0.232% |
| CCCCC(CC)CN (stereo not given) | -4.52% and -4.66% |
| O=NO | 0.744% and -3.6% |
| c1ccc2c(c1)[nH]c1ccccc12 | 5.12% and 0.259% |
| OCCNCCO | 0.687% and 0.279% |
| Nc1ccc(Cl)cc1Cl | 3.51% and 0.0732% |
| CCC(C)c1ccccc1O (stereo not given) | 4.33% and -1.41% and -1.75% |
| CC1=CC(C)(C)Nc2ccccc21 | 2.08% and -3.28% |
| CN(C)C=O | 18% and -2.47% and -1.42% |
| Cc1ccc(N)c([N+](=O)[O-])c1 | -6.83% and -1.01% |
| CCCCOCCO | -6.41% and -1.42% and -1.76% |
| CC(=O)OC/C=C(\C)CCC=C(C)C | -5.73% and -0.163% |

Target: Nuclear receptor ROR-gamma (Homo sapiens) (UniProt P51449)
Experiment: qHTS assay for small molecule antagonists of the retinoid-related orphan receptor gamma (ROR-gamma) signaling pathway (AID 651802); also: nearly all actives have a fitted effect of over 60% in size; also: potency is read from the fitted curve at half-maximal effect;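 as to activity change, negative = inhibition: CHO cells with doxycycline-induced ROR-gamma expression; % is scaled to controls: 0 for no effect and ±100 for the full control effect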
Details: ROR-gamma antagonist cell reporter assay; series mostly up to 92.2 µM; activity change, negative = inhibition: at the top concentration
Outline: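 Antagonism is scored as a fall in luminescence from a RORE-luciferase reporter in CHO cells expressing ROR under a TET-inducible promoter, measured 16hr after doxycycline induction in the presence of compound.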

Nuclear receptor ROR-gamma (Homo sapiens), sequence (P51449 whole entry, looked up): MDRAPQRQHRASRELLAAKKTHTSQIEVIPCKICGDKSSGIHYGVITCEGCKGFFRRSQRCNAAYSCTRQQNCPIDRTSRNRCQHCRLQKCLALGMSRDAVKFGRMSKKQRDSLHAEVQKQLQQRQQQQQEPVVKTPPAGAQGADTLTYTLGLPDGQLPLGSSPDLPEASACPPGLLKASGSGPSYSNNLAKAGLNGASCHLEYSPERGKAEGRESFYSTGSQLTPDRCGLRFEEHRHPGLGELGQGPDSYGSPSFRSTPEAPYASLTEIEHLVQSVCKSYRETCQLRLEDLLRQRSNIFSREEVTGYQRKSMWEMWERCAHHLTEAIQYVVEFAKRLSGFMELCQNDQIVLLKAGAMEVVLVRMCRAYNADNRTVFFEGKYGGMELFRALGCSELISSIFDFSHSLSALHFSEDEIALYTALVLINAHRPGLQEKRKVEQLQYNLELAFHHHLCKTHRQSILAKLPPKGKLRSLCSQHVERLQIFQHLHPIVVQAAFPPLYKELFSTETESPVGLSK

| SMILES | activity change, negative = inhibition | Potency |
| --- | --- | --- |
| CCCN(CCC)C(=O)SCC | 10.2% | – |
| COc1ccc2nc(N)sc2c1 | 118% | – |
| ClCCCl | -26.7% | – |
| C=Cc1ccccc1Cl | 7.74% | – |
| c1ccc2c(c1)c1cccc3ccc4cccc2c4c31 | -5.17% | – |
| CCCCCCCCO | -17.9% | – |
| CC(C)=CCCC(C)CCO (stereo not given) | 11.7% | – |
| O=[N+]([O-])c1cccc(Cl)c1Cl | -6.13% | – |
| CCO[Si](CCCN)(OCC)OCC | 22.9% | – |
| Clc1cc(Cl)c(Cl)cc1Cl | 15.8% | – |
| CCO | 46% | – |
| C=CC(=O)OCCOCCOCCOCCOC(=O)C=C | – | 11.9 µM (active) and 21.1 µM (active) |
| Clc1cc(Cl)c(Cl)c(Cl)c1Cl | 1.15% | – |
| CCCCC(CC)CN (stereo not given) | – | inactive |
| Nc1ccc(Cl)cc1Cl | 26.2% | – |
| CCC(C)c1ccccc1O (stereo not given) | – | inactive |
| CC1=CC(C)(C)Nc2ccccc21 | – | inactive |
| CN(C)C=O | – | inactive |
| CCCCOCCO | – | inactive |
| CC(=O)OC/C=C(\C)CCC=C(C)C | 13.4% | – |

System: not listed separately
Experiment: qHTS assay for small molecule agonists of the antioxidant response element (ARE) signaling pathway measured by Nrf2-dependant transcriptional activity (AID 720636; active = well fitted curve in the direction sought with a large enough effect in the repeat runs; an effect the other way counts as inactive or inconclusive; also: potency is read from the fitted curve at half-maximal effect; as to activation: % of control where 0% means no effect)
Details: ARE-luc HepG2, Nrf2 luciferase reporter, 16 h; series mostly up to 92.4 µM; activation: at the top concentration
Outline: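 Nrf2-dependent transcription read as ONE-Glo luciferase signal from ARE-luc HepG2 reporter cells after 16 hr compound treatment at 37 C, 5% CO2, in assay medium with 1% dialyzed FBS.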

| SMILES | Potency | activation |
| --- | --- | --- |
| CCCN(CCC)C(=O)SCC | inactive | – |
| ClCCCl | inactive | – |
| CCC(O)OC(O)CC (stereo not given) | inactive | – |
| C=Cc1ccccc1Cl | – | -1.72% |
| Cc1cccc([N+](=O)[O-])c1C | inactive | – |
| CCCCCCCCO | inactive | – |
| CC(C)=CCCC(C)CCO (stereo not given) | inactive | – |
| O=[N+]([O-])c1cccc(Cl)c1Cl | inactive | – |
| CCO[Si](CCCN)(OCC)OCC | inactive | – |
| Clc1cc(Cl)c(Cl)cc1Cl | inactive | – |
| CCO | – | -1.29% |
| C=CC(=O)OCCOCCOCCOCCOC(=O)C=C | 66.8 µM (active) | – |
| Clc1cc(Cl)c(Cl)c(Cl)c1Cl | inactive | – |
| CCCCC(CC)CN (stereo not given) | inactive | – |
| O=NO | inactive | – |
| OCCNCCO | inactive | – |
| Nc1ccc(Cl)cc1Cl | inactive | – |
| CCC(C)c1ccccc1O (stereo not given) | inactive | – |
| CC1=CC(C)(C)Nc2ccccc21 | inactive | – |
| CN(C)C=O | inactive | – |
| Cc1ccc(N)c([N+](=O)[O-])c1 | inactive | – |
| CCCCOCCO | inactive | – |
| CC(=O)OC/C=C(\C)CCC=C(C)C | inactive | – |

System: not listed separately
Experiment: qHTS assay for small molecule antagonists of the retinoid-related orphan receptor gamma (ROR-gamma) signaling pathway - cell viability counter screen (AID 720652; active = well fitted curve in the direction sought with a large enough effect in the repeat runs; an effect the other way counts as inactive or inconclusive;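 also: CHO reporter cells with doxycycline-induced ROR-gamma expression; compound exposure lasted 16 hr before ATP read; % is scaled to controls: 0 for no effect and ±100 for the full control effect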)
Details: RORgamma reporter cell line viability counter screen; series mostly up to 92.2 µM; activity change, negative = cytotoxicity: at the top concentration
Outline: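 Cytotoxicity is quantified via intracellular ATP (CellTiter-Glo luminescence) in doxycycline-induced CHO ROR response element-luciferase reporter cells treated with compound for 16 hr at 37 C, 5% CO2.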

| SMILES | activity change, negative = cytotoxicity | Potency |
| --- | --- | --- |
| CCCN(CCC)C(=O)SCC | 4.67% | – |
| COc1ccc2nc(N)sc2c1 | -14.7% | – |
| ClCCCl | 2.29% | – |
| CCC(O)OC(O)CC (stereo not given) | – | inactive |
| C=Cc1ccccc1Cl | 11.1% | – |
| c1ccc2c(c1)c1cccc3ccc4cccc2c4c31 | -3.53% | – |
| Cc1cccc([N+](=O)[O-])c1C | -2.55% | – |
| CCCCCCCCO | -1.83% | – |
| CC(C)=CCCC(C)CCO (stereo not given) | 5.69% | – |
| O=[N+]([O-])c1cccc(Cl)c1Cl | 2.48% | – |
| CCO[Si](CCCN)(OCC)OCC | -9.95% | – |
| Clc1cc(Cl)c(Cl)cc1Cl | 8.02% | – |
| CCO | 14.7% | – |
| C=CC(=O)OCCOCCOCCOCCOC(=O)C=C | 51.5% | – |
| Clc1cc(Cl)c(Cl)c(Cl)c1Cl | 13% | – |
| CCCCC(CC)CN (stereo not given) | – | inactive |
| O=NO | – | inactive |
| c1ccc2c(c1)[nH]c1ccccc12 | -8.64% | – |
| OCCNCCO | 7.38% | – |
| Nc1ccc(Cl)cc1Cl | 8.52% | – |
| CCC(C)c1ccccc1O (stereo not given) | – | inactive |
| CC1=CC(C)(C)Nc2ccccc21 | 12% | – |
| CN(C)C=O | – | inactive |
| Cc1ccc(N)c([N+](=O)[O-])c1 | -1.57% | – |
| CCCCOCCO | – | inactive |
| CC(=O)OC/C=C(\C)CCC=C(C)C | 9.18% | – |
